Rows were chosen to be rich in hits. Some 9.2% of all compounds tested hit in one or more screens of this group.
Rab9 prom act – activates the Rab9 promoter. Huh7 Rab9 promoter-luciferase reporter, luminescence, 24 h. Potency, µM (doses to about 9.22 µM), usual class: activators. 320,000 tested, 2.8% active; also: nearly all actives have a fitted effect of over 60% in size
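Luciferase signal after 10 min detection reagent at ambient indicates Rab9 promoter upregulation; stably transfected Huh7 cells were treated 24 h with compound in DMSO at 37 °C, 5% CO2.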
FLuc modulator – inhibits or activates purified firefly luciferase, miR-21 counter-screen | P08659 | purified FLuc, Km substrates, luminescence inhibition | AID 588342 | 360,000 tested, 6.9% active | Potency, µM (highest dose often 57.5 µM), actives largely listed as inhibitors; also: nearly all actives have a fitted effect of over 55% in size
Target sequence (P08659 whole entry, looked up): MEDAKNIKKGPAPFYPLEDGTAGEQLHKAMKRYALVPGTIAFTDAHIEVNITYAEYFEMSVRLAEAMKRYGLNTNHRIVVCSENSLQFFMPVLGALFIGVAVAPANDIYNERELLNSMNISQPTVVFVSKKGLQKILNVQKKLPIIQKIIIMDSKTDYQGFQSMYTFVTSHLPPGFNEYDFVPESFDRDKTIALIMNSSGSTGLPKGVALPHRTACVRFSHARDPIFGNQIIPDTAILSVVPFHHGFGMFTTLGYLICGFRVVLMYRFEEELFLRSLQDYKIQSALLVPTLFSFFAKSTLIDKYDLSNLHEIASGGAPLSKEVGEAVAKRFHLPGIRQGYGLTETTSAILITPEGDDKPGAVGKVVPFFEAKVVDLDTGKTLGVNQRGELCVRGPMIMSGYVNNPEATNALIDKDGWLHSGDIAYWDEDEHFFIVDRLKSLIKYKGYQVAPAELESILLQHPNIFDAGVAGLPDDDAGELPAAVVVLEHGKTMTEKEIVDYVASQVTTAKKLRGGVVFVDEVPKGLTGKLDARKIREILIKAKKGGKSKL
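Purified P. pyralis luciferase, 10 nM final, with Km-level 10 uM D-luciferin and 10 uM ATP in 50 mM Tris acetate pH 7.5, 10 mM Mg acetate, 0.01% Tween-20, 0.05% BSA; 6-point qHTS titration about 60 µM downward; luminescence read.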
NPC1 promoter act – activates the NPC1 promoter | Potency, µM (series often up to 9.22 µM), actives largely listed as activators | Huh7 NPC1 promoter luciferase reporter, 24 h | 320,000 tested, 2.4% active; also: nearly all actives have a fitted effect of over 60% in size
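Luciferase expression driven by the NPC1 promoter was measured in stably transfected Huh7 cells after a 24 h compound incubation, using a luciferase reagent and a luminescence read.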
SMN2 splice up – SMN2 splice variant enhancement | HEK293 SMN2-luciferase splicing reporter, luminescence, 30-36 h | 210,000 tested, 2.8% active | Potency, µM (highest dose often 46.1 µM), hits mostly activators; also: nearly all actives have a fitted effect of over 55% in size
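qHTS luciferase splicing reporter: luminescence rises when SMN2 exon 7 is included in transfected HEK293 cells. Compound exposure lasted 30-36 h at 37C, with 4.5 mM final sodium butyrate as control, followed by a ONE-Glo read.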
ELG1 repair inh – blocks ELG1-dependent DNA repair in HEK293T cells; HEK293T ELG1-luciferase reporter, luminescence, 16 h; DNA damage induced by 5-fluorouridine; Potency, µM (highest dose often 46.1 µM), most hits filed as inhibitors; 330,000 tested, 2.3% active; also: nearly all actives have a fitted effect of over 55% in size
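Overnight (16 hr) co-exposure of 2,000 cells/well to 5-fluorouridine and compound at 37 °C preceded detection. Luciferase was quantified via ONE-Glo luminescence; loss of signal denotes inhibition.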
ELG1 genotoxic – genotoxicity induction in ELG1-luciferase HEK293T cells. HEK293T ELG1-luciferase reporter, luminescence, 16 h. Potency, µM (titrated, usually from 46 µM), most hits filed as activators. 330,000 tested, 1.3% active. AID 504466; also: nearly all actives have a fitted effect of over 60% in size
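Genotoxicity was scored as increased ELG1-luciferase reporter signal, measured by ONE-Glo luminescence (30 min, room temperature). Compound or vehicle exposure of the HEK293T reporter cells lasted 16 hr at 37°C.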
Numbers stand for hits; 0 = inactive; ? = inconclusive; - = no result given; [ ] = remark or other dose. Calls follow the shape of the dose curve; as a rule, active = well fitted curve in the direction sought with a large enough effect; inconclusive = small, poorly fitted or top-dose-only effect, or another doubt; inactive = no such curve, though single readings can be large; an effect the other way counts as inactive or inconclusive.

SMILES	Rab9 prom act	FLuc modulator	NPC1 promoter act	SMN2 splice up	ELG1 repair inh	ELG1 genotoxic
CCN(CC)CCN(C(=O)c1ccc2c(c1)OCCO2)c1nc2cc3c(cc2s1)OCO3	0	0	0	-	0	0
CCCCNC(=O)c1cc(-c2ccc(OC)c(OC)c2)on1	0	0	0	0	?	0
O=C(Cc1ccc(Br)cc1)N1CCCCCC1	0	?	?	10µM	?	21µM
CCOc1ccc(C(=O)Nc2cc(NC(=O)c3ccc(OCC)c(Cl)c3)cc(C(=O)O)c2)cc1Cl	0	0	0	0	0	0
Cc1ccc(C(=O)O/N=C(\N)c2ccc(C(F)(F)F)cn2)cc1	0	2.1µM	0	-	?	0
CCOc1ccc(NC(=O)Nc2cc(C(C)C)c(O)cc2C)cc1	0	0	0	-	?	0
Cc1cc(C(=O)COC(=O)C2CCN(C(=O)c3ccc(Cl)cc3)CC2)c(C)n1CC1CCCO1 (stereo not given)	0	15.1µM	0	0	0	0
Cc1ccc(Cl)cc1N1CCN(C(=O)c2c(C)oc3ncnc(N4CCCCC4)c23)CC1	-	0	-	-	-	-
COc1ccc2[nH]c(C(=O)Nc3ccc4c(c3)OCO4)cc2c1	2.8µM	4.8µM	3.2µM	-	?	0
CC1CCN(C(=O)Nc2cccc(NC(=O)N3CCC(C)CC3)c2)CC1	0	15µM	0	0	0	0
CCCNC(=O)c1ccc(COc2ccc(CCC)cc2OC)o1	0	0	0	-	?	0
Cc1ccccc1OCc1nc2ccccc2n1C	4µM	8.5µM	3.2µM	-	?	?
O=C(CN1c2cccc3cccc(c23)S1(=O)=O)N1CCCCC1	-	-	-	-	0	0
Cc1c2cnn(CC(=O)O)c(=O)c2c(C)n1Cc1ccccc1	0	0	0	0	0	0
Cc1nn(C)cc1/C=C/C(=O)c1cccs1	?	5.36µM	?	?	?	18.4µM
Cc1ccc(C(=O)/C=C/c2ccc(-c3ccc(C)cc3)o2)cc1	0	0	0	0[1.84 µM]	0	0
Cc1cccc(NC(=O)c2ccccc2Br)n1	0	?	0	0	?	0
C/C(=N\Nc1nnc2c3ccccc3n(C)c2n1)c1ccc(C)o1	0	16.9µM	0	0	16.4µM	0
COc1ccccc1NC(=O)CSc1nnc(-c2cccc(Cl)c2)o1	-	0	-	-	-	-
CC(=O)N(C1=C(N2CCOCC2)C(=O)c2ccccc2C1=O)c1ccc(C(=O)O)cc1	0	0	0	-	23.1µM	0
CCOC(=O)N1CCC(=NNc2nc3ccccc3s2)CC1	4µM	3.4µM	2.5µM	-	?	?
COc1ccc(/C=N/NC(=O)CSc2nnc(C)n2-c2ccccc2)c(OC)c1OC	0	0	0	0	?	0
CC(C)c1nc2cc(C(=O)N3CCNC(=O)C3c3ccc(F)cc3)ccc2o1 (stereo not given)	0	0	0	-	0	0
Cn1c(=O)n(C)c2cc(NS(=O)(=O)c3ccc(F)cc3)c(NCc3ccccc3)cc21	-	17µM	-	0.89µM	-	-
CC(=O)C1=C(C)NC(SCC(=O)c2ccc(F)cc2)=C(C#N)C1c1ccco1 (stereo not given)	0	0	0	0	?	0
SMILES	Rab9 prom act	FLuc modulator	NPC1 promoter act	SMN2 splice up	ELG1 repair inh	ELG1 genotoxic
O=C(NNC(=O)c1cc2ccccc2cc1O)c1cccs1	3.5µM	12µM	3.2µM	-	?	?
C=CCOc1ccc(C[C@H](N)C(=O)NC[C@H]2O[C@@H](n3cnc4c(N)ncnc43)[C@H](O)[C@@H]2O)cc1	-	-	-	-	0	0
O=C1C(=O)N(C2CCN(S(=O)(=O)c3ccc(F)cc3)CC2)CCN1Cc1ccccc1	-	0	-	-	-	-
CC(=O)Nc1ncc(Cc2cccc(Cl)c2)s1	0	0	0	-	0	0
CCCN1C(=O)c2[nH]nc(-c3ccccc3O)c2C1c1cccc(OCc2ccccc2)c1 (stereo not given)	-	0	-	0	-	-
C[C@@H]1[C@H]2[C@@H]3CC[C@@H](C3)[C@H]2CN[C@H]1c1cn(Cc2ccccc2)c2ccccc12	-	-	-	-	0	0
CC1CCCCN1C(=O)c1ccc(OC2CCN(S(=O)(=O)N(C)C)CC2)cc1 (stereo not given)	0	?	0	-	9.2µM	0
Cc1ccc(NC2=C(N3CCOCC3)C(=O)c3ccccc3C2=O)cc1	0	9.5µM	0	0	?	6.5µM
COc1cc(N=c2c([N+](=O)[O-])nn(-c3ccc4c(c3)OCCO4)n2O)cc(OC)c1	?	?	0	12.6µM	?	0
O=C(NNC(=O)C1[C@H]2CCCC[C@@H]12)Nc1cccc2ccccc12 (stereo not given in full)	0	0	0	-	25.9µM	0
CC1=C(C(=O)Nc2cccnc2)C(c2ccc(Cl)cc2)n2nc(-c3ccccc3)nc2N1 (stereo not given)	-	0	-	0	-	-
CCN(CC)c1ccc(NC(=O)c2ccc3c(c2)OCO3)cc1	2.2µM	6.7µM	?	-	?	?
COCCCNC(=O)c1c(NC(=O)Cc2coc3c(C)c(C)ccc23)sc2c1CCCC2	-	0	-	0	-	-
O=C(NCCC1CCCCN1S(=O)(=O)c1ccccc1)C(=O)Nc1ccc(F)cc1F (stereo not given)	0	0	0	-	0	0
O=C(c1cc(-c2ccc(Cl)c(Cl)c2)on1)N1CCN(c2ccccc2)CC1	0	?	0	0	?	0
O=C(Cn1c(CCCO)nc2ccccc21)Nc1ccccc1-c1ccccc1	0	0	0	-	0	0
Oc1ccccc1N=Cc1sc2ccccc2c1Cl	0	2.1µM	0	0	0	0
CCOC(=O)c1ccc(NC(=O)c2ccccc2)cc1	2.8µM	0[2.3 µM]	2.8µM	10µM	?	?
COc1cc(/C=N/Nc2ccnc(=O)[nH]2)ccc1O	0	?	0	-	?	0
N#CC[C@H](c1ccccc1)N1CCN(Cc2ccccc2)CCC1=O	0	0	0	-	0	0
CCN(C(=O)Cn1nc(C)n2c(cc3cc(C)ccc32)c1=O)c1ccccc1	0	0	0	-	0	0
O=C1C(Nc2ccc(O)cc2)=C/C(=N/S(=O)(=O)c2cccs2)c2ccccc21	0	?	0	0	6.5µM	0
O=C(CSc1nc(NS(=O)(=O)c2ccccc2)cc(=O)[nH]1)Nc1ccc(F)cc1	0	0	0	0	?	0
CCCCn1c(/C=N/Nc2nc3ccccc3[nH]2)nc2ccccc21	0	?	0	0	0	0
c1coc(-c2nnc(-c3ccc4c(c3)OCO4)o2)c1	?	6.75µM	2µM	17.8µM	?	8.2µM
Cc1cc(NC(=O)C2CCCCC2)nc2c1c(=O)oc1ccccc12	0	0	0	0	0	0
N/C(=N\OC(=O)c1ccccc1[N+](=O)[O-])c1ccccn1	1.6µM	2.1µM	1.8µM	0	?	?
CCOC(=O)C1=C(O)/C(=C\c2cc(C)n(-c3ccccc3F)c2C)N=C1C	0	0.6µM	0	0	0	0
CCn1c2ccccc2c2cc(NC(=O)c3cccc(OC)c3OC)ccc21	0	?	0	0	15µM	0
CN1C(=O)c2cccc3c(S(=O)(=O)Nc4ccccc4F)ccc1c23	0	0	0	-	?	5.8µM

Bioassay records deposited in PubChem BioAssay by National Center for Advancing Translational Sciences (NCATS).
